# Measured values published in PubChem BioAssay (Tox21).
# Inconclusive results are not listed. Entries that show only a call come without a potency. A number with no mark means an inactive call. The source made the active and inactive calls. Unless noted, calls come from the whole dose curve; as a rule, active = well fitted curve in the direction sought with a large enough effect in the repeat runs; inconclusive = weak or mixed curves; inactive = no such curve, though single readings can be large; an effect the other way counts as inactive or inconclusive.
# Tests used:
# [1] = target: Luciferin 4-monooxygenase (Photinus pyralis) (UniProt P08659); assay: qHTS assay to identify small molecule inhibitors of firefly luciferase (AID 1224835); note: nearly all actives have a fitted effect of over 25% in size; note: potency is the fitted concentration of half-maximal effect; for activity change, negative = inhibition: series mostly up to about 120 µM
# Outline: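 Biochemical qHTS: compounds run as interplate titrations against purified firefly enzyme, with D-luciferin and ATP each at its KM concentration. Light output recorded by CCD imaging.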
# [2] = qHTS assay to identify small molecule agonists of the constitutive androstane receptor (CAR) signaling pathway - cell viability counter screen (AID 1224836); note: series mostly up to about 92 µM; nearly all actives have a fitted effect of over 45% in size
# Outline: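 Double-stable HepG2 hepatoma cells (hCAR plus CYP2B6-2.2kb) are treated for 23 h at 37 C with test compounds in 15-point concentration series. PK11195 at 0.75 uM final is co-added. Cell viability is quantified by CellTiter-Fluor.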
# [3] = qHTS assay to identify small molecule antagonists of the constitutive androstane receptor (CAR) signaling pathway - cell viability counter screen (AID 1224837); note: series mostly up to about 92 µM; nearly all actives have a fitted effect of over 45% in size
# Outline: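 In quantitative HTS format, compounds at 15 concentrations were applied to HepG2 cells double-transfected with hCAR and CYP2B6-2.2kb under 50 nM CITCO stimulation; live-cell protease activity was read after 23 hr via CellTiter-Fluor.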
# [4] = target: Nuclear receptor subfamily 1 group I member 3 (Homo sapiens) (UniProt Q14994); assay: qHTS assay to identify small molecule antagonists of the constitutive androstane receptor (CAR) signaling pathway (AID 1224838); note: nearly all actives have a fitted effect of over 40% in size
# Outline: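 CITCO-stimulated (50 nM final) HepG2 cells stably transfected with hCAR and CYP2B6-2.2kb luciferase were exposed to compounds at 15 concentrations for 24 h at 37 C/5% CO2. A luciferase reagent was added and luminescence recorded after 30 min.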
# [5] = qHTS assay to identify small molecule antagonists of the estrogen related receptor signaling pathway with the pleiotropic PPARgamma coactivator (PGC) from Tox21 10K library - cell viability counter screen (AID 1224840; active = well fitted cell-killing curve with a large enough effect in the repeat runs, not every such curve was filed as active; note: nearly all actives have a fitted effect of over 40% in size)
# Outline: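 Viability counter screen, PGC/ERR cells: 17.5 h compound exposure at 37 C, CellTiter-Fluor fluorescence endpoint.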
# [6] = target: Thyrotropin receptor (Homo sapiens) (UniProt P16473); assay: qHTS assay to identify small molecule agonists of the thyroid stimulating hormone receptor (TSHR) signaling pathway (AID 1224843; calls by dose curve; note: nearly all actives have a fitted effect of over 45% in size; note: potency is the fitted concentration of half-maximal effect)
# Outline: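 HEK293/TSHR, 800 cells/well; cpd 30 min RT; add cAMP-d2 + anti-cAMP-cryptate, 1 h RT; fluorescence read on plate reader. 15-pt titration, n=3.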
# [7] = qHTS assay to identify small molecule agonists of the hypoxia (HIF-1) signaling pathway - cell viability counter screen (AID 1224844; calls by dose curve; note: nearly all actives have a fitted effect of over 50% in size; note: potency is the fitted concentration of half-maximal effect)
# Outline: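 Same wells as the HIF-1 reporter screen; ME-180 cells carrying HRE-bla, 17 hr treatment at 37C; CellTiter-Glo luminescence read after 30 min at room temperature.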
# [8] = qHTS assay to identify small molecule antagonists of the estrogen related receptor signaling pathway with the pleiotropic PPARgamma coactivator (PGC) from Tox21 10K library (AID 1224841; call rule not given here; note: series mostly up to about 92 µM; actives are mostly falling curves and most rising ones were filed inactive; nearly all actives have a fitted effect of over 50% in size)
# Outline: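 In the PGC/ERR line, DMSO solutions of test chemicals are pin-delivered to 2,000 cells/well six hours after dispensing. Following eighteen hours' incubation, One-Glo reagent is added and luminescence recorded.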
# [9] = qHTS assay to identify small molecule agonists of the estrogen related receptor signaling pathway with the pleiotropic PPARgamma coactivator (PGC) from Tox21 10K library (AID 1224842); note: nearly all actives have a fitted effect of over 15% in size; note: potency is the fitted concentration of half-maximal effect
# Outline: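 PGC/ERR reporter cell line, 2,000 cells per well, incubated 6 h at 37 C before 23 nL compound in DMSO was added. After 18 h at 37 C, One-Glo luminescence read following 30 min at room temperature.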
# [10] = target: Nuclear receptor subfamily 1 group I member 3 (Homo sapiens) (UniProt Q14994); assay: qHTS assay to identify small molecule agonists of the constitutive androstane receptor (CAR) signaling pathway (AID 1224839);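 note: HepG2 cells stably carrying human CAR and a CYP2B6 luciferase reporter; series mostly up to about 92 µM; nearly all actives have a fitted effect of over 15% in size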
# Outline: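 Readout: firefly luciferase luminescence via ONE-Glo. System: HepG2 double-stable for hCAR and CYP2B6-2.2kb. Conditions: 15-point compound titration, PK11195 at 0.75 uM final, 24 h incubation.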
# Sequence of Luciferin 4-monooxygenase (Photinus pyralis) (P08659 whole entry, looked up): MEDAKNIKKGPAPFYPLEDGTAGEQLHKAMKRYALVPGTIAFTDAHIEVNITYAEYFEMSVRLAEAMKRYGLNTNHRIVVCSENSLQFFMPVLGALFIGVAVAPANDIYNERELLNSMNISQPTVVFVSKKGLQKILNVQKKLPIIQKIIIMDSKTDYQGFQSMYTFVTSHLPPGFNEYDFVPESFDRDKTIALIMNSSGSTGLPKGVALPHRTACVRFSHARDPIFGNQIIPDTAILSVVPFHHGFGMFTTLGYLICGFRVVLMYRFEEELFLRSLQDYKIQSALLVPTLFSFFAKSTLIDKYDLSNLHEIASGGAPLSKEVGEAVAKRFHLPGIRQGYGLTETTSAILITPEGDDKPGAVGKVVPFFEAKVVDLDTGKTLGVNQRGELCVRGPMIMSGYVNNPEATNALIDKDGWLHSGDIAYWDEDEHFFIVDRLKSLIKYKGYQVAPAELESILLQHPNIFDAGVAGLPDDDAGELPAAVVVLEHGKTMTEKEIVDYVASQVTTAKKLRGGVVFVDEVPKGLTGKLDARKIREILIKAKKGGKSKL
# Sequence of Thyrotropin receptor (Homo sapiens) (P16473 whole entry, looked up): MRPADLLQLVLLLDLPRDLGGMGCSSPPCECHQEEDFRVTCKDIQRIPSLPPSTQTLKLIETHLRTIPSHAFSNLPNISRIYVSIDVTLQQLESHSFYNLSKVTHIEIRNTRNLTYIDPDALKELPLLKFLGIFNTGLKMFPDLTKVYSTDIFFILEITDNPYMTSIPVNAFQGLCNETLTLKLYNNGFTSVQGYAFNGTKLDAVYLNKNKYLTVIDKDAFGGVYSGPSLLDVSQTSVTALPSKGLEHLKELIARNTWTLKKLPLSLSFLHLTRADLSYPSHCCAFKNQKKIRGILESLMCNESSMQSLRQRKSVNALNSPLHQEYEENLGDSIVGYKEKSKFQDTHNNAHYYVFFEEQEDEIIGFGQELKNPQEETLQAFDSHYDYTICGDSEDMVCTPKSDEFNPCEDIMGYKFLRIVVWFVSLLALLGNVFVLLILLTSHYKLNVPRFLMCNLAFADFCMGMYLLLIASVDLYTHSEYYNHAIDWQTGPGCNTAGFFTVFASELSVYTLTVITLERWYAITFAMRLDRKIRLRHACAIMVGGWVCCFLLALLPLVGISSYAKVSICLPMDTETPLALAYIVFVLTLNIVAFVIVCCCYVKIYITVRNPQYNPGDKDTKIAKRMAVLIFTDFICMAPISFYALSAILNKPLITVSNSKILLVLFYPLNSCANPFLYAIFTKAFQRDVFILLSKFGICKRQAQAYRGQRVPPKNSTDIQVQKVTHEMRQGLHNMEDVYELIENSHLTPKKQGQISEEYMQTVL
# Sequence of Nuclear receptor subfamily 1 group I member 3 (Homo sapiens) (Q14994 whole entry, looked up): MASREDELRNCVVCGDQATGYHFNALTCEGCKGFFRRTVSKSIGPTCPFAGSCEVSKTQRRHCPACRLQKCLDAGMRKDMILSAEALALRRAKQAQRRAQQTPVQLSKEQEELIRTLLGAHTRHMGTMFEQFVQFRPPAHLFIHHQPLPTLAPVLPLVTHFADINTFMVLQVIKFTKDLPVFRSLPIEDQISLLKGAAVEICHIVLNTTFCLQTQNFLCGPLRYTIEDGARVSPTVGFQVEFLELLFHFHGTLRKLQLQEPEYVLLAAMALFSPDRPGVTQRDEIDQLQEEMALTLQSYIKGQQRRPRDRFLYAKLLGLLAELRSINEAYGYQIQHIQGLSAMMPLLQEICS
structure (smiles),measurement,setting,value
Cc1ccc2c(ccc3ccccc32)c1,Potency,[1],31.8 µM (active)
same,Potency,[2],inactive
same,Potency,[3],inactive
same,Potency,[4],inactive
same,Potency,[5],inactive
same,Potency,[6],inactive
same,Potency,[7],inactive
CCCCCC(CO)CCC (stereo not given),Potency,[1],inactive
same,Potency,[2],inactive
same,Potency,[3],inactive
same,Potency,[5],inactive
same,Potency,[8],inactive
same,Potency,[6],inactive
same,Potency,[7],inactive
CC(C)(C)c1ccc(OCC2CO2)cc1 (stereo not given),Potency,[1],32.4 µM (active)
same,Potency,[2],inactive
same,Potency,[3],inactive
same,Potency,[5],inactive
same,Potency,[8],inactive
same,Potency,[9],inactive
same,Potency,[6],inactive
same,Potency,[7],inactive
CCOC(=O)C1=NN(c2ccccc2)C(=O)C1,Potency,[1],inactive
same,Potency,[2],inactive
same,Potency,[3],inactive
same,Potency,[5],inactive
same,Potency,[6],inactive
COC(=O)CSc1cc(N=c2sc(=O)n3n2CCCC3)c(F)cc1Cl,Potency,[1],inactive
same,Potency,[2],inactive
same,Potency,[3],inactive
same,Potency,[10],inactive
same,Potency,[5],inactive
same,Potency,[6],inactive
same,Potency,[7],inactive
CCN1CCC[C@H]1CNC(=O)c1c(OC)ccc(Br)c1OC,Potency,[1],inactive
same,Potency,[2],inactive
same,Potency,[3],inactive
same,Potency,[5],inactive
same,Potency,[6],inactive
CCCC(C)C,Potency,[1],inactive
same,Potency,[2],inactive
same,Potency,[3],inactive
same,Potency,[5],inactive
same,Potency,[6],inactive
same,Potency,[7],inactive
Oc1ccc(C(O)CNCCCCCCNCC(O)c2ccc(O)c(O)c2)cc1O (stereo not given),Potency,[1],inactive
same,Potency,[2],inactive
same,Potency,[3],inactive
same,Potency,[4],inactive
same,Potency,[5],inactive
same,Potency,[9],7.5 µM (active)
same,Potency,[6],6.68 µM (active)
same,Potency,[7],inactive
CC1CCc2cc(F)cc3c(=O)c(C(=O)O)cn1c23 (stereo not given),Potency,[1],inactive
same,Potency,[2],inactive
same,Potency,[3],inactive
same,Potency,[4],inactive
same,Potency,[5],inactive
same,Potency,[6],inactive
same,Potency,[7],inactive
CNCC[C@@H](Oc1ccccc1C)c1ccccc1,Potency,[1],inactive
same,Potency,[2],inactive
same,Potency,[3],inactive
same,Potency,[10],inactive
same,Potency,[5],inactive
same,Potency,[9],inactive
same,Potency,[6],inactive
same,Potency,[7],inactive
CN1CCC[C@@H]1c1cccnc1,Potency,[1],inactive
same,Potency,[2],inactive
same,Potency,[3],inactive
same,Potency,[4],inactive
same,Potency,[5],inactive
same,Potency,[7],inactive
O=C(O)Cn1c(C(=O)Nc2nc(-c3ccccc3Cl)cs2)cc2ccccc21,Potency,[1],13.8 µM (active)
same,Potency,[2],inactive
same,Potency,[3],inactive
same,Potency,[4],inactive
same,Potency,[8],inactive
same,Potency,[9],inactive
same,Potency,[6],inactive
same,Potency,[7],8.49 µM (active)
CCCCc1cc2ccccc2c(OCCN(C)C)n1,Potency,[1],inactive
same,Potency,[2],inactive
same,Potency,[3],inactive
same,Potency,[5],inactive
same,Potency,[6],inactive
NC[C@H]1O[C@H](O[C@H]2[C@H](O)[C@@H](O[C@H]3O[C@H](CO)[C@@H](O)[C@H](N)[C@H]3O)[C@H](N)C[C@@H]2N)[C@H](O)[C@@H](O)[C@@H]1O,"activity change, negative = inhibition",[1],8.02% [at 10.5 µM]
same,"viability change, negative = cytotoxic",[2],-3.02% [at 8.39 µM]
same,"activity change, negative = cytotoxicity",[3],2.42% [at 8.39 µM]
same,"viability change, negative = cytotoxic",[5],5.71% [at 8.39 µM]
same,activation,[6],-0.345% [at 8.39 µM]
Cc1cc(CC(=O)O)c(C)n1-c1ccc(Cl)cc1,Potency,[1],inactive
same,Potency,[2],inactive
same,Potency,[3],inactive
same,Potency,[5],inactive
same,Potency,[8],inactive
same,Potency,[9],inactive
same,Potency,[7],inactive
Cc1ccc(C(N)=O)cc1N,Potency,[1],inactive
same,Potency,[2],inactive
same,Potency,[3],inactive
same,Potency,[5],inactive
same,Potency,[8],inactive
same,Potency,[9],inactive
same,Potency,[6],inactive
same,Potency,[7],inactive
O=C(CC(=O)c1ccccc1)c1ccccc1,Potency,[1],6.06 µM (active)
same,Potency,[2],inactive
same,Potency,[3],inactive
same,Potency,[5],inactive
same,Potency,[8],inactive
same,Potency,[6],inactive
same,Potency,[7],inactive
Cc1ccc(C(C)c2ccc(C)c(C)c2)cc1C,Potency,[1],inactive
same,Potency,[2],inactive
same,Potency,[3],inactive
same,Potency,[4],inactive
same,Potency,[10],inactive
same,Potency,[7],inactive
COc1cc(C(C)(C)C)c(O)c(C(C)(C)C)c1,Potency,[1],inactive
same,Potency,[2],inactive
same,Potency,[3],inactive
same,Potency,[5],inactive
same,Potency,[8],inactive
same,Potency,[7],inactive
O=C(O)COC(=O)Cc1ccccc1Nc1c(Cl)cccc1Cl,Potency,[1],inactive
same,Potency,[2],inactive
same,Potency,[3],inactive
same,Potency,[5],inactive
same,Potency,[8],inactive
same,Potency,[9],inactive
same,Potency,[6],inactive
same,Potency,[7],inactive
O=C(O)Cc1sc(-c2ccccc2)nc1-c1ccc(Cl)cc1,Potency,[1],inactive
same,Potency,[2],inactive
same,Potency,[3],inactive
same,Potency,[5],inactive
same,Potency,[8],inactive
same,Potency,[6],inactive
CCCCOc1cc(C(=O)OCCN(CC)CC)ccc1N,Potency,[1],inactive
same,Potency,[2],inactive
same,Potency,[3],inactive
same,Potency,[4],inactive
same,Potency,[5],inactive
same,Potency,[7],inactive
CC(C)NCC(O)COc1ccc(CC(N)=O)cc1 (stereo not given),Potency,[1],inactive
same,Potency,[2],inactive
same,Potency,[3],inactive
same,Potency,[5],inactive
same,Potency,[6],inactive
CC(=O)Nc1ccc(/C=N/NC(N)=S)cc1,Potency,[1],inactive
same,Potency,[2],inactive
same,Potency,[3],inactive
same,Potency,[10],inactive
same,Potency,[5],inactive
same,Potency,[6],inactive
same,Potency,[7],inactive
SC1CCCC1,Potency,[1],inactive
same,Potency,[2],inactive
same,Potency,[3],inactive
same,Potency,[5],inactive
same,Potency,[6],inactive
same,Potency,[7],inactive
CC(C)=CCCC(C)CC=O (stereo not given),Potency,[1],inactive
same,Potency,[2],inactive
same,Potency,[3],inactive
same,Potency,[5],inactive
same,Potency,[6],inactive
same,Potency,[7],inactive
CC(=O)c1c(C)c([N+](=O)[O-])c(C(C)(C)C)c([N+](=O)[O-])c1C,Potency,[1],inactive
same,Potency,[2],inactive
same,Potency,[3],inactive
same,Potency,[4],inactive
same,Potency,[5],inactive
same,Potency,[6],6.11 µM (active)
same,Potency,[7],inactive
C1=Cc2ccccc2C1,Potency,[1],inactive
same,Potency,[2],inactive
same,Potency,[3],inactive
same,Potency,[4],inactive
same,Potency,[5],inactive
same,Potency,[8],inactive
same,Potency,[9],inactive
same,Potency,[7],inactive
CC(C)(C)c1ccc(S)cc1,Potency,[1],inactive
same,Potency,[2],inactive
same,Potency,[3],inactive
same,Potency,[4],inactive
same,Potency,[5],inactive
same,Potency,[6],inactive
same,Potency,[7],inactive
COCCOCCOCCOCCOC,Potency,[1],inactive
same,Potency,[2],inactive
same,Potency,[3],inactive
same,Potency,[5],inactive
same,Potency,[6],inactive
OCCC1CCCCN1 (stereo not given),Potency,[1],inactive
same,Potency,[2],inactive
same,Potency,[3],inactive
same,Potency,[5],inactive
same,Potency,[6],inactive
same,Potency,[7],inactive
CC(=O)N(O)CCCCCNC(=O)CCC(=O)N(O)CCCCCNC(=O)CCC(=O)N(O)CCCCCN,Potency,[1],inactive
same,Potency,[2],inactive
same,Potency,[3],inactive
same,Potency,[5],inactive
same,Potency,[9],inactive
same,Potency,[6],inactive
same,Potency,[7],inactive
